SMILES strings stand for the structures. Inconclusive results are not listed. Calls of active or inactive are those of the source. The call rests on the fitted dose curve; in most records, active means well fitted cell-killing curve with a large enough effect; inconclusive means small, poorly fitted or top-dose-only effect, or effect the other way; inactive means no such curve, though single readings can be large or run the other way.
Potency means the concentration at half of the fitted maximal effect.

The assay has as its system Es-2. The assay is described as follows: Confirmatory qHTS for gynecologic anti-cancer compounds from libraries of approved drugs and bioactive compounds. Further: nearly all actives have a fitted effect of over 55% in size. As to conditions: gynecologic cancer cell panel viability, ATPlite luminescence, 48 h; series mostly up to 57.6 µM. The gist of the method: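 ATPlite luminescence read-out of cell viability; IC50 from 11-point 1:3 titrations, 57.5 uM to 0.977 nM, 48 h compound exposure at 37 C, 5% CO2. Cells seeded at 1,000/well 16 h before dosing.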
A general note: In qHTS, concentration-response curves come from the screen itself.
Consider `O=C(O)Cc1ccccc1`, for which the Potency entry was “inactive”.
Next, `CCOc1ccccc1-n1c(C(C)N2CCN(C(=O)COc3ccc(Cl)cc3)CC2)nc2ccccc2c1=O` (centres undefined): 3.43 µM (active); `CCN1CCN(C(=O)Cc2ccc(Nc3ncc(F)c(Nc4ccc(C(=O)Nc5ccccc5Cl)cc4)n3)cc2)CC1`: “inactive”; `CCNC(=O)C[C@@H]1N=C(c2ccc(Cl)cc2)c2cc(OC)ccc2-n2c(C)nnc21`: 24.3 µM (active).
Next, `C[C@H]1CCC/C=C/C2C[C@H](O)C[C@H]2[C@H](O)/C=C/C(=O)O1` (some centres undefined): 0.485 µM (active); `C=C(C)[C@H]1Cc2c(ccc3c2O[C@@H]2COc4cc(OC)c(OC)cc4[C@@H]2C3=O)O1`: 0.685 µM (active).
Next, `CCC(=O)O[C@H]1CC[C@H]2[C@@H]3CCC4=CC(=O)CC[C@]4(C)[C@H]3CC[C@]12C`: “inactive”; `C[C@]12CC[C@H]3[C@@H](CCC4=CC(=O)CC[C@@H]43)[C@@H]1CC[C@@H]2OC(=O)CCc1ccccc1`: “inactive”.
Take `C/C=C(/C)C(=O)O[C@H]1C(C)=C2[C@H]([C@@H]1OC(=O)CCCCCCC)[C@@](C)(OC(C)=O)C[C@H](OC(=O)CCC)[C@@]1(O)[C@H]2OC(=O)[C@@]1(C)O`: the Potency was 27.3 µM (active).

Source of the values: PubChem BioAssay AID1345085 (National Center for Advancing Translational Sciences (NCATS), 2018).
